NIH3T3 tox = cytotoxic compounds in NIH 3T3 cells; 4.3% of 94,000 active; Potency, µM (highest dose often 96.7 µM), without a hit: at the highest dose activity change, negative = cytotoxicity, most hits filed as inhibitors; NIH 3T3 viability, CellTiter-Glo ATP luminescence, 48-72 h; also: % is scaled to controls: 0 for no effect and ±100 for the full control effect; nearly all actives have a fitted effect of over 55% in size
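ATP-dependent luminescence (CellTiter-Glo) served as the viability signal for NIH 3T3 cells treated with compound for 48 or 72 hr at 37 °C.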
HEK293 tox = HEK 293 cell cytotoxicity. HEK 293 viability, ATP luminescence (CellTiter-Glo), 48-72 h. Potency, µM (titrated, usually from 115 µM), for inactives: at the highest dose activity change, negative = cytotoxicity, actives largely listed as inhibitors. 6.6% of 94,000 active; also: % is scaled to controls: 0 for no effect and ±100 for the full control effect; nearly all actives have a fitted effect of over 60% in size
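ATP-coupled CellTiter-Glo luminescence served as viability read-out, recorded 10 min after reagent addition at room temperature. HEK 293 cells, 250 cells/well, had been incubated with pintool-transferred compound for 48 or 72 hr at 37 degree Celsius.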
Luciferase inh = Photinus pyralis luciferase inhibition; 2.5% of 76,000 active; P08659; Potency, µM (top dose mostly 115 µM), most hits filed as inhibitors; AID 1347043; purified P. pyralis luciferase, luminescence, biochemical; also: % is scaled to controls: 0 for no effect and ±100 for the full control effect; nearly all actives have a fitted effect of over 65% in size
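Luminescence read by CCD imaging after purified firefly luciferase (10nM final) was added to substrate buffer holding 10uM D-luciferin and 10uM ATP, pH 7.5, pre-dosed with compound.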
hNpr1 antagonist = antagonists of human natriuretic peptide receptor Npr1. AID 1347048. 1.6% of 76,000 active. HEK293 hNpr1 GloSensor cGMP, ANP-stimulated luminescence. Potency, µM (doses to about 46.3 µM), without a hit: at the highest dose activity change, negative = inhibition, hits mostly inhibitors. P16066; calls by dose curve; also: % is scaled to controls: 0 for no effect and ±100 for the full control effect; nearly all actives have a fitted effect of over 60% in size
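HEK293 cells stably expressing human Npr1 and cGMP GloSensor pGS-40F, loaded 2 h with 2% GloSensor reagent, given compound 30 min at room temperature. Luminescence read before and 20 min after 0.1 nM hNppA.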
NPR1 antag cnf = confirmation of human Npr1 natriuretic peptide receptor antagonists; shares compounds with hNpr1 antagonist; HEK293 hNpr1 cGMP GloSensor luminescence, ANP-stimulated; Potency, µM (titrated, usually from 57.6 µM), for inactives: at the highest dose activity change, negative = inhibition, hits mostly inhibitors; 76% of 1,400 active; calls by dose curve; also: nearly all actives have a fitted effect of over 70% in size
NPR2 antag = antagonizes human Npr2, subtype selectivity check | shares compounds with hNpr1 antagonist | HEK293 hNpr2 GloSensor cGMP luminescence, CNP-stimulated | Potency, µM (series often up to 57.6 µM), for inactives: top-dose activity change, negative = inhibition, actives largely listed as inhibitors | 67% of 1,400 active | AID 1347046; calls by dose curve; also: nearly all actives have a fitted effect of over 70% in size
Target sequence (P20594 whole entry, looked up): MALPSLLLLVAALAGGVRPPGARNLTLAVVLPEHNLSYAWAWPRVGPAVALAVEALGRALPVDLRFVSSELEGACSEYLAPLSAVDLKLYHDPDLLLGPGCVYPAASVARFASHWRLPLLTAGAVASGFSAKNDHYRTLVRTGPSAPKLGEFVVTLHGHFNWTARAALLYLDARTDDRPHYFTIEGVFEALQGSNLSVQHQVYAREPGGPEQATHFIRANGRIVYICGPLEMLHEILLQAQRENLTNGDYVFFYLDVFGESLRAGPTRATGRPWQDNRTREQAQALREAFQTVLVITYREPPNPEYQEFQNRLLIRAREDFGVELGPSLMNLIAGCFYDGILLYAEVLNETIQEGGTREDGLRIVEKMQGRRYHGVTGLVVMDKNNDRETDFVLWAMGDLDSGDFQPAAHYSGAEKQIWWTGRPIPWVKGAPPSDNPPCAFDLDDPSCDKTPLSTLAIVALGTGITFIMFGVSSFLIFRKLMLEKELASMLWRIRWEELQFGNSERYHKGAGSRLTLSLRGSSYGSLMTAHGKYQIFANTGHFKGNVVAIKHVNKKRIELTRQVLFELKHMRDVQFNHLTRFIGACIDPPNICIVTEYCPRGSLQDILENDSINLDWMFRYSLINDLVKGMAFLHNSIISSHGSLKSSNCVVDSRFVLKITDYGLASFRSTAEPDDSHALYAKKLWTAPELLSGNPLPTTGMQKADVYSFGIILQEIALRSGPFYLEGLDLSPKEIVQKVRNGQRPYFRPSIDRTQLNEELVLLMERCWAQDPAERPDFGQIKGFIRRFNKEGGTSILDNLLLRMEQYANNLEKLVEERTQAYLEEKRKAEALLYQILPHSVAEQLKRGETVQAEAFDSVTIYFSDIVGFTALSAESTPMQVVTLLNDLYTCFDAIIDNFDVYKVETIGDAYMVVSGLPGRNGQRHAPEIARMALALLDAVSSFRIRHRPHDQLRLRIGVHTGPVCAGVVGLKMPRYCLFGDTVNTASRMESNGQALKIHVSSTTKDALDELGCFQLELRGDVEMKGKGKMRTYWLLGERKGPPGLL
FLuc counter = FLuc enzyme inhibition, Npr1 counter-screen; shares compounds with hNpr1 antagonist; purified FLuc enzyme, luminescence, Km substrate; Potency, µM (titrated, usually from 57.6 µM), for inactives: at the top dose activity change, negative = inhibition, hits mostly inhibitors; 0.7% of 1,400 active; also: series mostly up to about 58 µM; 0% is about no effect
GloSensor cGMP = reduces cGMP signal in GloSensor control cells | shares compounds with hNpr1 antagonist | AID 1347051 | HEK293 GloSensor cGMP, SNP-stimulated, luminescence | Potency, µM (titrated, usually from 57.6 µM), without a hit: at the highest dose activity change, negative = inhibition, most hits filed as inhibitors | 69% of 1,400 active; calls by dose curve; also: % is scaled to controls: 0 for no effect and ±100 for the full control effect; nearly all actives have a fitted effect of over 70% in size
Numbers without * were called inactive; [ ] = remark or other dose. Sampled rows, rich in hits. Any-hit rate of the full collection: about 11%. Unless noted, calls follow the shape of the dose curve; as a rule, active = well fitted curve in the direction sought with a large enough effect; inconclusive = small, poorly fitted or top-dose-only effect, or another doubt; inactive = no such curve, though single readings can be large; an effect the other way counts as inactive or inconclusive. Potency is read from the fitted curve at half-maximal effect.

How did COc1cccc(-c2noc(CC3CCN(C(=O)CCc4ccccc4)CC3)n2)c1 do in these assays?
NIH3T3 tox: inconclusive; HEK293 tox: inconclusive; Luciferase inh: inactive; hNpr1 antagonist: 13µM*; NPR1 antag cnf: 27µM*; NPR2 antag: 24µM*; FLuc counter: -7%; GloSensor cGMP: 24µM*

Results for COc1ccc(CCCNc2cc(C3CC(O)C3)ncn2)cc1 (centres undefined) ?
NIH3T3 tox: -27%; HEK293 tox: inconclusive; Luciferase inh: inactive; hNpr1 antagonist: 10µM*; NPR1 antag cnf: 19µM*; NPR2 antag: 19µM*; FLuc counter: -1%; GloSensor cGMP: 14µM*

Results for COc1ccc(C(=O)N[C@@H]2C=C[C@@H](c3c(C)nn(Cc4ccccc4)c3C)C2)cc1 ?
NIH3T3 tox: inconclusive; HEK293 tox: inconclusive; Luciferase inh: inconclusive; hNpr1 antagonist: -3%[70.6 µM]

How did O=C(C1CCCCN1Cc1ccc(-c2cccs2)cc1)N1CCC(c2ccccc2)CC1 (centres undefined) do in these assays?
NIH3T3 tox: inconclusive; HEK293 tox: -28%

What do the screens show for `COc1ccc(CNC[C@H]2Cn3c(-c4ccc(Cl)cc4)cnc3CO2)cc1`?
NIH3T3 tox: 32µM*; HEK293 tox: 56µM*; Luciferase inh: inactive; hNpr1 antagonist: 25µM*; NPR1 antag cnf: 31µM*; NPR2 antag: 35µM*; FLuc counter: 1%[86.2 µM]; GloSensor cGMP: inconclusive

How did COCC(=O)N1CCCC1C(=O)N1CCCC1c1nc2ccncc2[nH]1 (centres undefined) do in these assays?
NIH3T3 tox: -1%; HEK293 tox: inactive

What do the screens show for `CN(CC#N)C(=O)[C@@H]1CCCN1c1ccnc2ccnn12`?
NIH3T3 tox: -9%[138 µM]; HEK293 tox: 0%[172 µM]

Results for O=C(NCCc1ccccc1)C1CCN(Cc2ccccc2-c2cccnc2)CC1 ?
NIH3T3 tox: -24%; HEK293 tox: inconclusive

What do the screens show for `CSc1ccc(CNC(=O)C2CCN(c3cc(C(F)(F)F)ncn3)CC2)cc1`?
NIH3T3 tox: inconclusive; HEK293 tox: inconclusive; Luciferase inh: inactive; hNpr1 antagonist: 13µM*; NPR1 antag cnf: 19µM*; NPR2 antag: 22µM*; FLuc counter: 4%; GloSensor cGMP: 15µM*

Results for Cn1cc(-c2cc(=O)c3ccnc(-c4cccc5[nH]ccc45)c3o2)cn1 ?
NIH3T3 tox: inconclusive; HEK293 tox: inconclusive; Luciferase inh: inactive; hNpr1 antagonist: 1%[70.6 µM]

What do the screens show for `Cc1nc2c(c(-c3ccc(O)cc3)n1)CN(Cc1ccccc1OC(F)(F)F)CC2`?
NIH3T3 tox: inconclusive; HEK293 tox: inconclusive; Luciferase inh: inactive; hNpr1 antagonist: -6%

Results for O=C(C1CC1)N1CCC(C(=O)N2CCCC(c3nc4ccncc4[nH]3)C2)CC1 (centres undefined) ?
NIH3T3 tox: -7%; HEK293 tox: inactive

What do the screens show for `CCCc1ccc(S(=O)(=O)N(C)CC2CCOCC2)cc1`?
NIH3T3 tox: inconclusive; HEK293 tox: inconclusive; Luciferase inh: inactive; hNpr1 antagonist: inconclusive; NPR1 antag cnf: 24µM*; NPR2 antag: inconclusive; FLuc counter: 3%; GloSensor cGMP: 19µM*

How did O=C1c2cnc(-c3ccncc3)nc2OCCN1Cc1ccc(F)cc1F do in these assays?
NIH3T3 tox: inconclusive; HEK293 tox: inconclusive; Luciferase inh: inactive; hNpr1 antagonist: 18µM*; NPR1 antag cnf: 31µM*; NPR2 antag: 25µM*; FLuc counter: -2%[86.2 µM]; GloSensor cGMP: 22µM*

How did OC1CC(c2cc(N3CCC(CCn4cccn4)CC3)ncn2)C1 (centres undefined) do in these assays?
NIH3T3 tox: inconclusive; HEK293 tox: inconclusive; Luciferase inh: inactive; hNpr1 antagonist: 7.9µM*; NPR1 antag cnf: 14µM*; NPR2 antag: 12µM*; FLuc counter: 0%; GloSensor cGMP: 9.7µM*

How did CC(C)C[C@@H]1N[C@H](C(=O)N2CCN(C)CC2)Cc2cn(Cc3ccccn3)c3cccc1c23 do in these assays?
NIH3T3 tox: inconclusive; HEK293 tox: inconclusive; Luciferase inh: inactive; hNpr1 antagonist: -2%

What do the screens show for `CC(C)(Oc1nn(Cc2cccc(Cl)c2)c2ccccc12)C(=O)N1CCN(CCO)CC1`?
NIH3T3 tox: inconclusive; HEK293 tox: inconclusive; Luciferase inh: inactive; hNpr1 antagonist: inconclusive; NPR1 antag cnf: inconclusive; NPR2 antag: inconclusive; FLuc counter: 4%; GloSensor cGMP: -2%

What do the screens show for `CN1CCN(C(=O)c2ccc3nc(-c4ccncc4)oc3c2)CC1`?
NIH3T3 tox: -18%[138 µM]; HEK293 tox: inconclusive

How did CC1(COc2cccnc2)COc2ccc(C(=O)N3CCN(c4ccccn4)CC3)cc2N1 (centres undefined) do in these assays?
NIH3T3 tox: inconclusive; HEK293 tox: inconclusive; Luciferase inh: inactive; hNpr1 antagonist: 6.3µM*; NPR1 antag cnf: 6.9µM*; NPR2 antag: 7.7µM*; FLuc counter: 2%; GloSensor cGMP: 5.4µM*

How did Cc1ccc(-c2noc(CCCC(=O)N3CCC(CCOc4ccccc4F)C3)n2)cc1 (centres undefined) do in these assays?
NIH3T3 tox: inconclusive; HEK293 tox: inconclusive; Luciferase inh: inactive; hNpr1 antagonist: 4.5µM*; NPR1 antag cnf: 17µM*; NPR2 antag: 19µM*; FLuc counter: -3%; GloSensor cGMP: 15µM*

Results for Cc1cn2nc(C(=O)NCc3ccc(F)cc3)cc2c(N(C)Cc2ccccc2)n1 ?
NIH3T3 tox: inconclusive; HEK293 tox: inconclusive; Luciferase inh: inactive; hNpr1 antagonist: 0%

Compound activity: PubChem, National Center for Advancing Translational Sciences (NCATS)
